In the supplement of paper PMC6555819:

What was measured:
Assay in all cases: PBM binding z-score (relative to random genomic background probes); higher = stronger binding; sequences stand for … in GC…GCGATTGACAGCGTAGAATGAAGG
[1] = system: RARb homodimer (NR concentration 270 nM)
Summary of the method: (§1)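 Antibodies against each partner of ligand-free nuclear receptor dimers (one per run) detected binding on custom Agilent 4×180K protein-binding microarrays after 1 h incubation. The double-stranded probes had 34-nt variable regions carrying direct-repeat seeds, single-nucleotide variants, half-site ablations and random human genomic background sequences. Binding z-scores, from regression-normalized fluorescence, use the random background probes as reference.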

[2] = system: RARg:RXRa (NR concentration 270 nM, RXRa partner concentration 90 nM)
Summary of the method: as §1

[3] = system: RARg homodimer (NR concentration 270 nM)
Summary of the method: as §1

[4] = system: RXRa DBDmut IVT, anti-RXR (DBD mutation: RXRa K156A/R161A, NR concentration 90 nM)
Summary of the method: as §1

[5] = system: RXRa homodimer (NR concentration 180 nM)
Summary of the method: as §1

[6] = system: THRa:RXRa (NR concentration 90 nM, RXRa partner concentration 90 nM)
Summary of the method: as §1

[7] = system: THRa homodimer (NR concentration 90 nM)
Summary of the method: as §1

[8] = system: VDR:RXRa (NR concentration 270 nM, RXRa partner concentration 90 nM)
Summary of the method: as §1

[9] = system: VDR homodimer (NR concentration 270 nM)
Summary of the method: as §1

Row | Sequence | PBM binding z-score [1] | PBM binding z-score [2] | PBM binding z-score [3] | PBM binding z-score [4] | PBM binding z-score [5] | PBM binding z-score [6] | PBM binding z-score [7] | PBM binding z-score [8] | PBM binding z-score [9]
1 | TCTCAGAGGACACGAAGGTCAGAGCTTTCCAGAG | 3.88 | 3.73 | 4.66 | 1.38 | 1.97 | 2.79 | 0.738 | 2.75 | 1.62
2 | TCATATAGGTAAATGCTAGGTGAAAGTACGATCT | 0.7 | 0.683 | 0.548 | 1.67 | 1.26 | 1.6 | 0.701 | 1.15 | 0.431
3 | GCTAGCAGGCCATTTGGATCACTCAATGACGGGC | -0.535 | -0.278 | -0.00293 | 0.0121 | -0.0428 | -0.754 | -0.938 | -0.73 | -0.518
4 | CCAGACAGGTGAAAGGTAATTCAGTCTGGTACGC | 0.45 | 1.04 | 0.643 | -0.17 | 1.68 | 0.696 | -0.243 | 0.632 | -0.314
5 | ATCTCTAGGTAACAAGTTCAGTTAAAGAGAGGAC | 1.9 | 1.37 | 1.45 | 0.748 | 0.837 | 1.73 | 1.16 | 2.23 | 2.34
6 | GGAACGACGGCAAAGTTGATAGCATCTGTCGACG | -0.736 | -0.162 | -0.0781 | -0.543 | 0.157 | -0.802 | -1.24 | -0.538 | -0.637
7 | CGTCCAAGGTGATAGGAGGTCAGTGAAGACAGAT | 3.59 | 2.56 | 2.86 | 0.227 | 1.88 | 4.34 | 1.51 | 3.08 | 0.846
8 | ATCTCTAGGTAACGAAGTTCAGTGAATGCCGAAC | 1.38 | 0.591 | 0.883 | 0.137 | 0.413 | 0.946 | 0.14 | 2.56 | 1.27
9 | CCTAGCAGGCCAATCTGGGCCACTCAAGGCTTGA | -0.384 | -0.481 | -0.168 | -0.177 | -0.923 | 1.24 | -0.893 | -0.783 | -1.12
10 | ATATGTAGGTTAAGGGTCATTCACGTTGGTTCGC | 3.78 | 4.72 | 3.42 | 2.33 | 6.15 | 3.36 | 1.12 | 4.75 | 4.09
11 | CGTCAAAGTTCAACTAAGGTAACGTAAAGCACGC | 4.51 | 5.92 | 6.41 | 4.68 | 5.28 | 5.33 | 1.93 | 4.74 | 3.26
12 | TCTAGTTGGTCAAAGGTCACACAATCGAAATGCG | 5.17 | 7.33 | 7.01 | 1.98 | 8.48 | 4.11 | 2.21 | 5.52 | 3.09
13 | ATCTCTAGGTAAAGATAGTTCCGTGAATGCAAAT | -0.314 | -0.154 | 0.427 | -0.0164 | 0.0158 | 0.316 | 0.233 | -0.0941 | 0.309
14 | TAGCCTAGGTCATGAGCCAGTATACCACGCGAAC | 2.5 | 4.1 | 3.99 | 0.516 | 3.37 | 2.97 | 1.01 | 1.88 | 0.409
15 | GGAACGAGGGCATTCGAGTTGTTAGCATGGCGAT | 0.647 | 0.902 | 1.17 | 2.89 | 0.659 | 2.06 | -0.524 | 2.82 | 2.43
16 | CATACAGGGTCAGCTGGGCCAGAGTAGGGACGGC | 3.31 | 4.6 | 4.97 | 1.48 | 4.64 | 3.12 | 0.678 | 3.63 | 1.18
17 | ATCTCTAGGTAAAGATAGTTCAGCGAATGCAAAT | 1.42 | 0.793 | 0.971 | -0.00603 | 0.377 | 0.867 | -0.0177 | 1.08 | 0.508
18 | GGAACGAGGGAAAGTTGATAGCAGAGTTTGATGG | -0.315 | -0.266 | 0.0692 | 0.0118 | -0.106 | -0.351 | -0.268 | -0.524 | -0.209
19 | TCTATTAGTTGAAGGGCAACCCACGAGTCCGTTT | 1.55 | 0.894 | 0.882 | 1.69 | 0.809 | 0.474 | 0.28 | 1.1 | 1.81
20 | CCTTACGGGTCACTGACAGGTTAAAGCATTTGGA | 3.06 | 6.25 | 5.25 | 1.51 | 5.63 | 2.9 | -0.0327 | 3.75 | 0.937
21 | ACTATTAGTTGAGACCAGGGCAACCGATAGGTTG | 0.667 | 0.276 | 0.568 | -0.232 | 0.3 | 1.79 | 0.11 | -0.036 | 0.0358
22 | GCTCGGAGGCCAAGGTCAGAGCTTTGTCCGTAGA | 3.1 | 2.72 | 3.69 | 0.649 | 1.93 | 2.64 | 1.27 | 1.16 | 0.281
23 | CGACCAAGGTCAAGGTCAGTGAAAGAGACTCGAA | 4.91 | 6.66 | 7.49 | 3.4 | 6.54 | 4.31 | 2.79 | 4.82 | 2.52
24 | TATACAGGGTAAAAGGCCAGAGTACGAATGTCGA | 1.6 | 1.56 | 1.59 | -0.337 | 1.11 | 0.651 | -0.663 | 0.433 | 0.418
25 | CCTCGGAGGGCAGAAGGTCAGAGCTGTCCGCTTT | 3.76 | 4.71 | 4.01 | -0.118 | 2.82 | 1.47 | -0.593 | 1.17 | -0.355
26 | TAGCCTAGGTCCTGGGCCAGTATACCACGCGAAC | -0.386 | -0.497 | -0.364 | -1.66 | -0.311 | -0.414 | -0.714 | -0.679 | -0.78
